This note sets out measurements from PubChem BioAssay (NCI).

The panel holds about 83,000 compounds, 20% with a hit somewhere; the sample as a whole holds those more often.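 The endpoint reported here, percent growth, reads 100 for growth as untreated, 0 for no net growth and -100 for all cells dead.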 Unmarked numbers belong to inactive results. Calls of active or inactive are those of the source. Rule for the calls: active = growth percent below 10; inactive = the rest.

Test in all cases: NCI-60 one-dose screen, 48 h (100 = growth as untreated, 0 = no growth, -100 = all killed)
Common to all, as to details: 10 µM unless noted

Experiment [1] deals with T-47D breast.
Experiment [2] deals with BT-549 breast.
Experiment [3] concerns MDA-MB-435 melanoma.
In experiment [4] the test system is SW-620 colon.
Experiment [5] relates to MCF7 breast.
The test system of experiment [6] is HCT-116 colon.
Experiment [7] relates to HCC-2998 colon.
For experiment [8], the system named is KM12 colon.

For the compound `C=CCOc1c(Br)cc(Br)cc1Br`, the growth in experiment [1] was 65.1%; in experiment [2], 67.4%; in experiment [3] it was 27.2%; in experiment [4], 76.1%; in experiment [5], 40.5%; in experiment [6], 54.5%. For the same compound, the growth in experiment [7] is 95.1%; in experiment [8], 84.8%.
In the case of `O=C(/C=C/c1cccc([N+](=O)[O-])c1)c1ccc(Nc2nc(N3CCCCC3)nc(N3CCCCC3)n2)cc1`, the growth in experiment [1] is 78.6%; in experiment [2] it was 91.8%; in experiment [3] it was -11.7% (active); in experiment [4] it was 94.2%; in experiment [5], 19.4%; in experiment [6], -34.5% (active). In addition, the growth is 81.8% in experiment [7] and 85.5% in experiment [8].
As for `CN1CCN(Cc2ccc(NC(=O)c3cncc(C#Cc4ccc(N)nc4)c3)cc2C(F)(F)F)CC1`, the growth in experiment [1] was 8.16% (active); in experiment [2], 18.7%; in experiment [3] it was 9.96% (active); in experiment [4], -15.3% (active); in experiment [5], 19.9%; in experiment [6] it was 1.86% (active). Moreover, the results for the growth in experiment [7] and in experiment [8] were 29.8% and 5.75% (active), respectively.
As for `Cc1nc2ccc(Nc3nc(NCCN4CCOCC4)nc(Nc4ccc(F)cc4)n3)cc2n1Cc1ccccc1`, the growth was 53% in experiment [1]; 49.9% in experiment [2]; 52.2% in experiment [3]; 42.4% in experiment [4]; 33.6% in experiment [5]; 27.9% in experiment [6]. Besides, the growth is 44.5% in experiment [7] and 43.4% in experiment [8].
On to `CCCc1n(Cc2ccc3ccccc3c2)c2ccccc2[n+]1Cc1ccc2ccccc2c1`, for which the growth was -9.39% (active) in experiment [1]; -76.6% (active) in experiment [2]; -82.8% (active) in experiment [3]; -74.2% (active) in experiment [4]; -64.4% (active) in experiment [5]; -91.2% (active) in experiment [6]. The growth in experiment [7] is -57.2% (active); in experiment [8], -75% (active).
Take `COc1ccc(-c2nsc3c2NC(=O)CC3c2cccc(F)c2)cc1` (stereo not drawn): the growth is 33.7% in experiment [1]; 50.3% in experiment [2]; -34.1% (active) in experiment [3]; 18% in experiment [4]; 26.4% in experiment [5]; 22.9% in experiment [6]. The figures for the growth in experiment [7] and in experiment [8] were 78.5% and 16.7%, respectively.
Turning to `COc1ccc(/C(=C\c2ccc3c(c2)OCO3)C(=O)Nc2nc3ccccc3s2)cc1`, the growth is 86.1% in experiment [1]; 103% in experiment [2]; 99.1% in experiment [3]; 108% in experiment [4]; 107% in experiment [5]; 85.4% in experiment [6]. In addition, the results for the growth in experiment [7] and in experiment [8] were 109% and 101%, respectively.
For the compound `C=CCn1c(SCC(=O)Nc2ccc(/C(C)=N\O)cc2)nnc1-c1cc(-c2ccc(Cl)cc2)nc2ccccc12`, the growth in experiment [1] is 7.73% (active); in experiment [2] it was 33.5%; in experiment [3], 30.8%; in experiment [4], 41.1%; in experiment [5], 14%; in experiment [6], 19.5%. Also, the growth is 21% in experiment [7] and 16.5% in experiment [8].
Turning to `COc1ccc([C@@H]2[C@@H](Cl)C(=O)N2c2cc(OC)c(OC)c(OC)c2)cc1C`, the growth was 77.7% in experiment [1]; 6.51% (active) in experiment [2]; -33.7% (active) in experiment [3]; 26.7% in experiment [4]; 20.5% in experiment [5]; 3.33% (active) in experiment [6]. The values for the growth in experiment [7] and in experiment [8] were 19.5% and 12.8%, respectively.
Take `Cc1cc(NC(=O)c2ccc(N)cc2)ccc1N=Nc1ccc2cc(S(=O)(=O)O)cc(S(=O)(=O)O)c2c1`: the growth in experiment [1] was 105%; in experiment [2] it was 108%; in experiment [3], 101%; in experiment [4] it was 96.7%; in experiment [5], 109%; in experiment [6], 111%. Further, the growth in experiment [7] and in experiment [8] was 105% each time.
On to `NNC(=O)Cc1ccccc1`, for which the growth is 85% in experiment [1]; 108% in experiment [2]; 83.7% in experiment [3]; 86.2% in experiment [4]; 91.5% in experiment [5]; 90.6% in experiment [6]. Besides, the growth was 102% in experiment [7] and 80.1% in experiment [8].
Consider `COc1ccc(/C=C(/C(=O)N2CCN(c3ccccc3)CC2)c2cc(OC)c(OC)c(OC)c2)cc1O`, for which the growth in experiment [1] is 68.4%; in experiment [2] it was 8.46% (active); in experiment [3], -52.8% (active); in experiment [4], 24.1%; in experiment [5], 19%; in experiment [6], 6.78% (active). In addition, the growth is 28.6% in experiment [7] and 9.6% (active) in experiment [8].
As for `CC(C)(C)c1ccc(Cn2c(-c3nonc3N)nc3ccccc32)cc1`, the growth in experiment [1] was 53.6%; in experiment [2], 90.2%; in experiment [3], 8.66% (active); in experiment [4] it was 51.5%; in experiment [5], 35.5%; in experiment [6], 62.6%. The growth was 77.7% in experiment [7] and 59.4% in experiment [8].
Turning to `CC(=O)OC1Oc2ccccc2-c2oc3nc(=N)n(C)c-3cc21` (stereo not drawn), the growth in experiment [1] is 93.6%; in experiment [2], 128%; in experiment [3], 122%; in experiment [4] it was 104%; in experiment [5], 98.6%; in experiment [6], 100%. In addition, the growth in experiment [7] is 102%; in experiment [8] it was 209%.
Consider `COS(=O)(=O)CCN(CCOS(C)(=O)=O)S(C)(=O)=O`, for which the growth in experiment [1] is 98%; in experiment [2], 97.5%; in experiment [3] it was 108%; in experiment [4], 107%; in experiment [5] it was 96%; in experiment [6] it was 100%. Besides, the growth in experiment [7] was 98%; in experiment [8], 105%.
As to `CCN(CC)CCCC(C)N/C(c1cccc(OC)c1)=c1\c(=O)[nH]n(-c2c3ccccc3nc3ccccc23)c(=O)\c1=C(/NC(C)CCCN(CC)CC)c1cccc(OC)c1` (stereo not drawn), the growth was -26.7% (active) in experiment [1]; -5.18% (active) in experiment [2]; -91.1% (active) in experiment [3]; -21.6% (active) in experiment [4]; -12.7% (active) in experiment [5]; -9.94% (active) in experiment [6]. In addition, the growth in experiment [7] is -72.7% (active); in experiment [8], -47.4% (active).
Take `NC(N)=N/N=C\c1cccc(OCc2ccccc2)c1`: the growth was 26.6% in experiment [1]; 94.1% in experiment [2]; 35.1% in experiment [3]; 36% in experiment [4]; 47.2% in experiment [5]; 41.9% in experiment [6]. Also, the results for the growth in experiment [7] and in experiment [8] were 4.51% (active) and 68.3%, respectively.
On to `C/C(CC(=O)NNc1ccc([N+](=O)[O-])cc1)=N\Nc1ccc([N+](=O)[O-])cc1`, for which the growth in experiment [1] was 50%; in experiment [2], 99.6%; in experiment [3], 35.4%; in experiment [4] it was 48.6%; in experiment [5] it was 83.8%; in experiment [6] it was 47.3%. Further, the growth in experiment [7] was 74.5%; in experiment [8], 25.4%.
With `CC1CN(CCCOC(=O)Nc2ccc(Cl)cc2)CCN1C(C)(C)C` (stereo not drawn), the growth in experiment [1] was 90%; in experiment [2], 101%; in experiment [3], 102%; in experiment [4] it was 110%; in experiment [5], 99%; in experiment [6], 100%. The growth is 101% in experiment [7] and 106% in experiment [8].
Turning to `COC(=O)/C=C/c1cc(OC(C)=O)c2c(c1)[C@@H](C(=O)OC)[C@H](c1ccc(OC(C)=O)c(OC(C)=O)c1)O2`, the growth in experiment [1] is 74.7%; in experiment [2] it was 13.5%; in experiment [3] it was -64.8% (active); in experiment [4] it was 15.7%; in experiment [5] it was 15.6%; in experiment [6], 6.38% (active). For the same compound, the growth in experiment [7] is 22.2%; in experiment [8] it was 5.97% (active).
Regarding `COc1ccc(NC(=O)/C=C/c2ccc(NC(=O)N3CCCC3)cc2)cn1`, the growth in experiment [1] was 99.9%; in experiment [2] it was 97.4%; in experiment [3], 103%; in experiment [4], 106%; in experiment [5], 91.7%; in experiment [6], 103%. Further, the growth in experiment [7] was 111%; in experiment [8], 103%.
In the case of `COc1cccc(NC(=O)[C@H](C(C)C)n2c(=O)[nH]c3ccccc3c2=O)c1`, the growth in experiment [1] was 91.1%; in experiment [2] it was 102%; in experiment [3], 108%; in experiment [4], 103%; in experiment [5], 98.2%; in experiment [6], 113%. Further, the growth in experiment [7] is 96.3%; in experiment [8], 104%.
As to `Cc1cc(O)c(C2=NN(c3ccc(S(N)(=O)=O)cc3)C(c3ccc(Cl)cc3)C2)c(C)c1Cl` (stereo not drawn), the growth in experiment [1] is 46.9%; in experiment [2], 112%; in experiment [3], 38.6%; in experiment [4], 48.5%; in experiment [5] it was 13%; in experiment [6] it was 55.1%. Moreover, the growth was 66.5% in experiment [7] and 29.1% in experiment [8].
With `Cc1cc(-c2nnc(/C=C/c3ccc4c(c3)OCO4)o2)n[nH]1`, the growth is 60.9% in experiment [1]; 35.1% in experiment [2]; -25.4% (active) in experiment [3]; 25.5% in experiment [4]; 31.7% in experiment [5]; 48.1% in experiment [6]. The growth in experiment [7] was 75.8%; in experiment [8], 36.1%.
As to `Cc1ccc(NC(=O)c2nc(S(C)=O)oc2-c2ccc(F)cc2)cc1Nc1nccc(-c2cccnc2)n1` (stereo not drawn), the growth in experiment [1] is 40%; in experiment [2], 26.9%; in experiment [3] it was 82.5%; in experiment [4], 8.58% (active); in experiment [5], 50.7%; in experiment [6], -53.3% (active). In addition, the growth was 97.5% in experiment [7] and 50.1% in experiment [8].
As for `Nc1ccc(C(OC(=O)c2cc3ccccc3c(Cc3c(O)c(C(=O)OC(c4ccc(N)cc4)(c4ccc(N)cc4)c4ccc(N)cc4)cc4ccccc34)c2O)(c2ccc(N)cc2)c2ccc(N)cc2)cc1`, the growth in experiment [1] was 17.2%; in experiment [2], -4.24% (active); in experiment [3], 6.93% (active); in experiment [4], 15.9%; in experiment [5] it was 9.51% (active); in experiment [6], 8.88% (active). Moreover, the figures for the growth in experiment [7] and in experiment [8] were 9.42% (active) and 5.29% (active), respectively.
